The source made the active and inactive calls.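 Rule for the calls: active = fluorescence slope higher than the sample average by over 3 SD (cut at about -0.22 in these data, passing the limit was not always enough); inactive = the rest.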
Biological target: Voltage-gated potassium channel subunit beta-2 (Rattus norvegicus) (UniProt P62483)
Assay: inhibitors of rat Kvbeta2 reductase activity – biochemical, NADPH fluorescence, primary screen (AID 622);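 note: slope of raw intensity against log time taken from 70 to 1610 s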
Details: recombinant KvBeta, 4-cyanobenzaldehyde reduction, at 10 µM, hits give high values

Sequence of Voltage-gated potassium channel subunit beta-2 (Rattus norvegicus) (P62483 whole entry, looked up): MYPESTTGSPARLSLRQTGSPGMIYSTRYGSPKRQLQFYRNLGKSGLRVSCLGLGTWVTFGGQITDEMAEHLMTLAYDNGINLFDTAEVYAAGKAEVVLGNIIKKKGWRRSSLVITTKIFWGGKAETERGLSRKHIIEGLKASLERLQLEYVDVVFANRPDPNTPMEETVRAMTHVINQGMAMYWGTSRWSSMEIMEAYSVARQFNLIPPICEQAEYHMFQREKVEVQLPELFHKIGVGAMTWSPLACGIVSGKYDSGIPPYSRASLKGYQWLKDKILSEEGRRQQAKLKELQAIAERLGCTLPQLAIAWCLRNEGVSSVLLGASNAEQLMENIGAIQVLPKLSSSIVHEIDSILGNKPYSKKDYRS

Fluorescence slope, inactive:
COC(=O)c1cc(=O)n2c(-c3ccc(OC)cc3)csc2n1 -0.383
COc1ccccc1OCC(O)COC(N)=O (stereo not given) -0.507
COc1cc2nc(N3CCN(C(=O)c4ccco4)CC3)nc(N)c2cc1OC -0.4
Cc1nnc(SCC2=C(C(=O)O)N3C(=O)[C@@H](NC(=O)Cn4cnnn4)[C@H]3SC2)s1 -0.495
Clc1ccc2c(c1)C(N1CCNCC1)=Nc1ccccc1O2 -0.471
CC1(C)S[C@@H]2[C@H](NC(=O)[C@H](C(=O)O)c3ccsc3)C(=O)N2[C@H]1C(=O)O -0.44
O=C(O)c1cc(=O)c2c(OCC(O)COc3cccc4oc(C(=O)O)cc(=O)c34)cccc2o1 -0.505
CC[C@H]1OC(=O)C[C@@H](O)[C@H](C)[C@@H](O[C@@H]2O[C@H](C)C[C@H](N(C)C)[C@H]2O)[C@@H](CC=O)C[C@@H](C)C(=O)C=C[C@]2(C)O[C@H]2[C@@H]1C -0.498
O=C(O)CCNC(=O)c1ccccc1 -0.479
Cc1ccc(C2C3CN(C(C)C)CC=C3C(C#N)=C(N)C2(C#N)C#N)cc1 (stereo not given) -0.33

From PubChem BioAssay
